# Compounds with a hit are over-represented: about 0.3% of the library has one in this group of screens.
# S-ASM inh: human S-ASM enzyme inhibition. P17405. placental ASM, HMU-PC fluorogenic substrate, 60 min. Potency, µM (titrated, usually from 57.5 µM), without a hit: at the top dose activity change, negative = inhibition, usual class: inhibitors. 0.006% of 340,000 active. AID 504937; note: potency is the fitted concentration of half-maximal effect
# Target sequence (P17405 47-631 limits assumed): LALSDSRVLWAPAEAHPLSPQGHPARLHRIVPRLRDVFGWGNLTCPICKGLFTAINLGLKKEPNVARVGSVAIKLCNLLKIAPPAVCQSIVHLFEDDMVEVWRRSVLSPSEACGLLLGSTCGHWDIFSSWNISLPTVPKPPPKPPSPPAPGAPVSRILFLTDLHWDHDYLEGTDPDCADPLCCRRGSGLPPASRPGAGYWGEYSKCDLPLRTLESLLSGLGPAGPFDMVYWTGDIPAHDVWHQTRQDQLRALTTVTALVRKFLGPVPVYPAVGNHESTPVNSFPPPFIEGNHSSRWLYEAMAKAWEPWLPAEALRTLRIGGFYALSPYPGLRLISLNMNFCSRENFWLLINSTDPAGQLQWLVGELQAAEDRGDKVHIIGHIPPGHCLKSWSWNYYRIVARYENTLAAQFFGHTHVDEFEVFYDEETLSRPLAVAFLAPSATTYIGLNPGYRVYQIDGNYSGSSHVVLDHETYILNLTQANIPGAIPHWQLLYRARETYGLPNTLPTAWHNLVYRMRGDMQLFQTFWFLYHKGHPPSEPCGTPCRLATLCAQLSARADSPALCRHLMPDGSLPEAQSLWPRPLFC
#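 Human placenta-derived ASM enzyme was preincubated with compound for 10 minutes at room temperature, then given fluorogenic substrate HMU-PC0 (9 uM final) for 60 minutes at 37 °C; a pH 10 stop preceded fluorescence reading at Ex 386/Em 447 nm.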
# USP2a block: USP2a (human) protease inhibition; AID 463254; Potency, µM (titrated, usually from 38.3 µM), for inactives: at the highest dose activity change, negative = inhibition, actives largely listed as inhibitors; USP2 core, Ub-CHOP2 coupled fluorogenic reporter, 485/531; 0.01% of 330,000 active;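 note: potency is the fitted concentration of half-maximal effect; plate controls were DMSO wells for no effect and full inhibition by NEM control for full effect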
#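 Deubiquitinase activity read as fluorescence (485/531 nm) after Ub-CHOP2 cleavage activates the enterokinase reporter on its substrate; USP2 core 10nM, Ub-CHOP2 and substrate 25nM each, 30min compound preincubation then 60min RT; data normalized to NEM, curves fitted.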
# CCT modulator: cytosolic chaperonin activity modulation; activity change, % (no concentration beside the values), hits read low; AID 651819; 0.3% of 360,000 active; purified chaperonin ATPase assay, HTRF ADP detection, 30 min; in the data active = activity change below about -30%; note: % is set by controls: 0 for no effect and ±100 for the full control effect
#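 Enzyme 40 or 20 nM (batch-dependent) in Tris pH 7.4/KCl/MgCl2/DTT; cpd 76 uM single point; ATP 10 uM; 30 min 37 °C; Transcreener ADP HTRF detection, 30 min RT; ratio 665/615.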
# Mm-Cpn inhibitor: blocks the Methanococcus maripaludis chaperonin Mm-Cpn. Potency, µM (top dose mostly 76.9 µM), inactives show top-dose activity, negative = inhibition, usual class: inhibitors. purified Mm-Cpn ATPase, ADP Transcreener TR-FRET. 0.031% of 330,000 active; note: potency is the fitted concentration of half-maximal effect; % is set by controls: 0 for no effect and ±100 for the full control effect; nearly all actives have a fitted effect of over 80% in size
#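 Eu-cryptate anti-ADP/ADP-d2 competition gives a ratio inversely related to ADP. Enzyme at 25 nM was pre-exposed to compound for 10 min, then given 10 uM ATP for 30 min, 37°C throughout.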
# Numbers without * were called inactive; ? = inconclusive; / = no result given. Unless noted, calls come from the whole dose curve; as a rule, active = well fitted curve in the direction sought with a large enough effect; inconclusive = small, poorly fitted or top-dose-only effect, or another doubt; inactive = no such curve, though single readings can be large; an effect the other way counts as inactive or inconclusive.
SMILES,S-ASM inh,USP2a block,CCT modulator,Mm-Cpn inhibitor
COc1ccc(-c2cc(C)no2)cc1S(=O)(=O)N1CCOc2ccccc21,1%,4%,-81*,-9%
O=C1C(=Cc2ccccc2O)SC(=S)N1CCCN1CCOCC1,/,/,1,/
Cc1ccc(S(=O)(=O)N2CC(C(=O)O)=CC[C@H]2c2ccc3c(c2)OCO3)cc1,17%,-1%,-4,1%
S=C(NN=C(c1ccccc1)c1ccccn1)N(Cc1ccccn1)Cc1ccccn1,-2%,/,-1,/
CCC(Oc1ccccc1)C(=O)Nc1ncc([N+](=O)[O-])s1 (stereo unspecified),-3%,1%,-3,?
COc1ccccc1NC(=O)Nc1nc(C(N)Cc2ccc(Cl)cc2)cs1 (stereo unspecified),/,/,-4,/
Cc1ccc(C)c(CNS(=O)(=O)c2ccc3c(c2)C(C)(C)C(=O)N3C)c1,1%,0%,-34*,-2%
COc1ccc(C)cc1Nc1c2c(nc3ccccc13)CCC2,-2%,2%,-34*,0%
Cc1[nH]c2ccc(C(=O)NC3CCC(C)CC3)cc2c1C (stereo unspecified),0%,4%,-62*,-8%
Cc1ccc(S(=O)(=O)N2CCN(C(=O)N(C)C)CC2)cc1C,-1%,0%,-52*,0%
COc1ccccc1NS(=O)(=O)c1cc(NC(=O)c2ccc(=O)[nH]c2)ccc1N1CCOCC1,-6%,0%,1,-4%
CC(C)C(O)(C#CCN1CCCCCC1)c1ccccc1 (stereo unspecified),-1%,-4%,-38*,-3%
Cc1ccc(C)c(OCc2ccc(C(=O)Nc3ccc([N+](=O)[O-])cn3)o2)c1,-5%,5%,0,0%
S=C(NN=Cc1ccccn1)N(Cc1ccccn1)Cc1ccccn1,1%,/,-43*,/
COc1ccc(/C(N)=N/O)cc1O,7%,1%,-30*,0%
Cc1cc(C(=O)OCC(=O)Nc2ccccc2C)c(C)o1,2%,3%,1,0%
CC(C)NC(=O)Nc1ccc2c(c1)C(=O)N([C@H](C)CO)C[C@H](C)[C@@H](CN(C)C(=O)Nc1ccccc1)O2,1%,4%,0,1%
CCc1nnc(NC(=O)c2oc3ccc(Br)cc3c2C)s1,3%,-1%,-34*,-1%
Clc1ccccc1-c1nc(-c2cccnc2)no1,-1%,/,0,/
COc1ccc(NC(=O)CCCCCN2C(=O)c3cccc([N+](=O)[O-])c3C2=O)c(OC)c1,-2%,-1%,-39*,-2%
CCCCc1nnc(NC(=O)Cn2cnc3ccccc3c2=O)s1,9%,0%,-2,1%
Cc1ccc2nc(-c3cccnc3)cc(C(=O)N3CCN(c4ccc([N+](=O)[O-])cc4)CC3)c2c1,-24%,3%,4,1%
CCc1cc(C(=O)OC)c(NC(=O)c2ccoc2C)s1,-3%,-1%,-45*,1%
COc1ccc(OCC(=O)NC2CCCc3ccccc32)cc1 (stereo unspecified),-5%,1%,-1,1%
O=C(O)CCC(=O)Nc1ccc(NC(=O)c2ccc(Cl)cc2Cl)c(Cl)c1,16%,-2%,-135*,-11%
SMILES,S-ASM inh,USP2a block,CCT modulator,Mm-Cpn inhibitor
Cn1c(OCC2CCCO2)nc2cc(-c3ccccc3)sc2c1=O (stereo unspecified),/,/,-48*,/
CCOC(=O)C1CCN(C(=O)COc2ccc(Cl)cc2)CC1,-1%,0%,0,-2%
COc1ccc(NC(=O)Cc2ccc(Cl)cc2Cl)cn1,0%,0%,-5,0%
O=C(CSc1nnnn1Cc1ccccc1)N1CCN(c2ccccc2)CC1,0%,2%,-37*,-1%
C[C@H](CO)N1C[C@H](C)[C@@H](CN(C)C(=O)Nc2ccc(C(F)(F)F)cc2)Oc2c(cccc2N(C)C)C1=O,-1%,1%,-3,4µM*
CCOC(=O)c1cc(C(C)(C)C)oc1CNC(=O)c1c(C)oc2c1CCCC2,-1%,0%,-54*,-2%
C=CCC1NS(=O)(=O)OC(CCc2ccccc2)C1O (stereo unspecified),1%,0%,-6,1%
O=C(O)CCCNC(=O)Cc1ccccc1,5%,-1%,-91*,3%
O=c1cc(-c2ccc(O)cc2)oc2c(C3O[C@H](CO)[C@@H](O)[C@H](O)[C@H]3O)c(O)cc(O)c12 (stereo partly specified),-6%,0%,1,0%
Cc1ccc(S(=O)(=O)NC(=O)NN2CCCCCC2)cc1,2%,2%,-1,0%
N#CCc1nc(-c2cc3ccccc3oc2=O)cs1,10%,7%,-32*,-13%
COC(=O)N1[C@H](C)C=C[C@]1(Cc1ccccc1)C(=O)OC,62%,/,-4,/
CCN(C(=O)COc1cc(=O)n(C)c2ccccc12)c1cccc(Cl)c1,-1%,0%,-55*,0%
COc1ccc(C2/C(=C(\O)c3cc(C)ccc3C)C(=O)C(=O)N2CCN(C)C)cc1OC (stereo unspecified),3%,-1%,-80*,0%
COc1ccc(Cl)cc1S(=O)(=O)NC(C)C(=O)NCc1ccncc1 (stereo unspecified),2%,0%,-66*,0%
CC(c1ccco1)N(C(=O)c1cccc(S(=O)(=O)N(C)C)c1)c1ccccn1 (stereo unspecified),7%,0%,-51*,2%
COc1ccc(CNCCCC(=O)Nc2c(Cl)ccc(C)c2Cl)cc1OC,6%,-7%,-48*,0%
COc1ccc(-c2oc3ccccc3c2C(=O)OCc2ccccc2)cc1,38%,-2%,-33*,-1%
CCn1c(CNC(=O)c2ccc(OC)cc2)nnc1SCC(=O)c1ccccc1,-1%,2%,-45*,-1%
Cc1ccc(CCC(=O)Nc2ccc(C#N)cc2)o1,1%,0%,-103*,3%
O=c1c2c(-c3cccs3)csc2ncn1-c1ccc(Br)cc1,-8%,0%,0,-13%
CCOC(=O)c1cnc(Nc2ccc(OCC)cc2)nc1C,8%,0%,2,2%
O=C(c1ccccc1)n1nc(-c2ccccc2)nc1NCc1ccco1,-9%,4%,-1,3%
Cc1ccc(-c2cc(C(F)(F)F)n3ncc(C(=O)NCc4ccco4)c3n2)cc1,59%,1%,0,0%
Cc1cc(Cl)c2oc(C(=O)N3CCOCC3)c(C)c2c1,/,/,-35*,/
O=C(Cn1cnc([N+](=O)[O-])n1)N/N=C/c1ccc2ccccc2c1,-5%,2%,-3,2%
O=C(NCCN1CCOCC1)c1c(O)nc2ccccn2c1=O,0%,3%,-72*,-2%

# Bioassay records deposited in PubChem BioAssay by National Center for Advancing Translational Sciences (NCATS).
